Results: PubChem BioAssay (NCI)
Compounds without any hit were thinned out: in the full panel of roughly 83,000, 20% have a hit.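 Results are percent growth after 48 hours of single-concentration exposure. 100 means growth as in untreated cells, lower positive values show inhibition; negative values down to -100 show cell death.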 Active and inactive are the calls of the source. Rule for the calls: active = growth percent below 10; inactive = the rest.

Key:
Assay in all cases: NCI-60 one-dose screen, 48 h (100 = growth as untreated, 0 = no growth, -100 = all killed)
Conditions in all cases: 10 µM unless noted
[1] = tested on: SK-MEL-2 melanoma
[2] = tested on: EKVX NSCLC
[3] = tested on: SN12C renal
[4] = tested on: UO-31 renal
[5] = tested on: TK-10 renal
[6] = tested on: ACHN renal
[7] = tested on: A498 renal
[8] = tested on: MOLT-4 leukemia
[9] = tested on: CCRF-CEM leukemia
[10] = tested on: CAKI-1 renal

Measured: growth

O=C(Oc1ccc[nH]c1=O)c1cc([N+](=O)[O-])cc([N+](=O)[O-])c1
active: [1] -11.5%
inactive: [2] 112% | [3] 107% | [4] 96.7% | [5] 90.3% | [6] 107% | [7] 108% | [8] 135%

COc1cccc(CCC2CCCN(c3cc(C)nc(N)n3)C2)c1 (centres undefined)
active: [7] -2.99%
inactive: [1] 29.1% | [2] 41.4% | [3] 34.1% | [4] 35.7% | [5] 37.5% | [9] 25.7% | [8] 27.5%

CCCCCOC(=O)c1cccc(NC(=O)CN(CC)CC)c1
inactive: [1] 70.7% | [2] 100% | [3] 106% | [4] 89.2% | [5] 82.9% | [7] 113% | [9] 78.6% | [8] 87.5%

O=S(=O)(Cc1ccccc1)c1nc2ccccc2s1
inactive: [1] 57.7% | [2] 99.3% | [3] 35.5% | [4] 49.9% | [5] 98% | [7] 111% | [9] 15.4% | [8] 14.1%

OC(CBr)c1ccnc2ccccc12 (centres undefined)
inactive: [1] 93.3% | [2] 103% | [3] 99.6% | [4] 83.4% | [5] 89.4% | [7] 102% | [9] 76.8% | [8] 93.8%

O=C1N(c2ccccc2)C(=S)N[C@]12[C@H](c1ccccc1)C1CCCN1[C@]21C(=O)NC2C=CC(Cl)=C[C@H]21 (some centres undefined)
inactive: [1] 91% | [2] 100% | [3] 98% | [4] 71.3% | [5] 113% | [7] 107% | [9] 77.6% | [8] 79%

CC(C)N(CCOC(=O)Nc1ccccc1Cl)C(C)C
inactive: [1] 104% | [2] 99.7% | [3] 99.1% | [4] 85.1% | [5] 108% | [7] 109% | [9] 83.7% | [8] 88.6%

N#Cc1cnn2c(-c3ccc(Cl)cc3)nc(NC3CC3)nc12
inactive: [1] 99.8% | [2] 75.9% | [3] 98.9% | [4] 69.2% | [5] 94.2% | [6] 96.8% | [9] 95.7% | [8] 80.1%

COc1cc2c(cc1OC)-c1ccc3cc4c(cc3c1N(CCN1CCCC1)C2)OCO4
inactive: [1] 57.9% | [2] 36.3% | [4] 32.7% | [5] 34.2%
active: [3] -29.9% | [7] -2.77% | [9] -5.95% | [8] 2.96%

O=C(NC1CCOCC1)c1ccc2c(c1)CN(c1ncc(Cc3cccc(-n4cccn4)c3)s1)CC2
inactive: [1] 54.9% | [2] 53.5% | [3] 82.1% | [4] 64.4% | [5] 81.7% | [7] 46.6% | [9] 52.1% | [8] 40.3%

COc1cc2c(cc1OC)-c1ccc3cc4c(cc3c1N(CCN(C)C)C2)OCO4
inactive: [1] 36% | [2] 25.4% | [4] 24.2% | [5] 16.6%
active: [3] 0.583% | [7] -33.8% | [9] -1.03% | [8] 0.14%

Cc1cc(=O)c2cc3nc(-c4cccnc4)oc3c(Br)c2o1
inactive: [1] 131% | [2] 98.9% | [3] 110% | [4] 106% | [5] 153% | [6] 110% | [7] 103% | [9] 94.1% | [8] 89.7%

CCN(CC)CCCC(C)NCc1ccccc1 (centres undefined)
inactive: [1] 80.9% | [2] 102% | [3] 102% | [4] 83.5% | [5] 83.6% | [7] 105% | [9] 120% | [8] 110%

CCCCNCC(=O)Nc1ccc(C(=O)OCC)cc1
inactive: [1] 93% | [2] 98.3% | [3] 104% | [4] 91.8% | [5] 96.1% | [7] 101% | [9] 79.4% | [8] 80.7%

CCN(CCO)CC(=O)c1cc(Cl)cc(Cl)c1Cl
inactive: [1] 92.4% | [2] 105% | [3] 100% | [4] 93.5% | [5] 86.7% | [7] 102% | [9] 82.9% | [8] 90.5%

Cc1ccc(S(=O)(=O)NN/C(N)=N\S(=O)(=O)c2cc(C)c(Cl)cc2SCc2ccccc2)cc1
inactive: [1] 86.9% | [2] 107% | [3] 101% | [4] 77.9% | [5] 130% | [6] 93.6% | [9] 74.1% | [8] 61.3%

N#Cc1cnn2c(-c3ccc(Cl)cc3)nc(NCCc3ccccc3)nc12
inactive: [1] 89.1% | [2] 87.3% | [3] 99.6% | [4] 72.9% | [5] 102% | [6] 94.2% | [9] 96.4%

C=C1C(=O)O[C@H]2[C@H]1CC/C(C(=O)NCCCCCCCCNC(=O)/C1=C/CC[C@@]3(C)O[C@H]3[C@H]3OC(=O)C(=C)[C@@H]3CC1)=C\CC[C@@]1(C)O[C@@H]21
inactive: [1] 80.1% | [2] 97.2% | [3] 76.2% | [4] 80.8% | [5] 64.4% | [7] 107% | [8] 15.2%
active: [9] 4.79%

O=c1[nH]nc(-c2ccc(Cl)cc2)cc1Cc1ccccc1
inactive: [1] 101% | [2] 86% | [3] 103% | [4] 61.7% | [5] 109% | [6] 92.7% | [9] 81.6% | [8] 79.6%

COc1ccc(-c2nnc(-c3ccc4c(c3)nc(-c3ccccc3)n4C3CCCCC3)o2)cc1
inactive: [1] 57.9% | [2] 73% | [3] 65.4% | [4] 40.7% | [5] 68.9% | [6] 60.5% | [7] 85.2% | [8] 31.5%

COc1cc(-c2cccc([N+](=O)[O-])c2)c(-c2nc(-c3ccccc3)c(-c3ccccc3)n2C2CC2)cc1OC
inactive: [1] 57.6% | [2] 57.2% | [3] 75.1% | [4] 37.7% | [5] 66.2% | [7] 77.6% | [9] 48.1% | [8] 25.9%

OCCCCc1nccc2c1[nH]c1ccccc12
inactive: [1] 121% | [2] 94.8% | [3] 103% | [4] 95.1% | [5] 67.9% | [6] 98.7% | [7] 112% | [8] 119%

[2H]c1nc(Nc2ncc(F)c(-c3cc(F)c4nc(C)n(C(C)C)c4c3)n2)c([2H])c([2H])c1CN1CCN(C([2H])([2H])C([2H])([2H])[2H])CC1
inactive: [1] 50.1% | [2] 51.7% | [3] 54.3% | [4] 23.2% | [5] 21.6% | [7] 44.3% | [9] 35.2% | [8] 21.1%

CCCCCCN(CCCCCC)CC(O)c1cccc2ccc(Cl)cc12 (centres undefined)
inactive: [1] 46.6% | [2] 77.2% | [3] 72.8% | [4] 47.9% | [6] 50.8% | [10] 25.3% | [7] 67.3% | [9] 67.6% | [8] 37.8%

COC(=O)c1ccc2oc(NC(=O)c3ccc(N4CCOCC4)c([N+](=O)[O-])c3)nc2c1
inactive: [1] 99.5% | [2] 96.6% | [3] 87.3% | [5] 115% | [6] 94.1% | [10] 85.9% | [7] 98.5% | [9] 90.3%

COc1cc2nc(Nc3ccc(F)cc3)nc(N)c2cc1OC
inactive: [1] 91% | [2] 106% | [3] 92% | [4] 76.1% | [6] 101% | [10] 102% | [7] 63.6% | [9] 81.4% | [8] 65.3%

CCN(CC)CCNc1ccc(C)c2sc3cc(C)ccc3c(=O)c12
inactive: [1] 55.7% | [2] 81.3% | [3] 53.8% | [4] 41% | [5] 57.9% | [7] 84.8% | [8] 30.6%

NC(N)=N/N=C(/c1ccccc1)c1ccc(N)cc1
active: [10] -0.33%
inactive: [1] 112% | [2] 88.2% | [3] 96.2% | [5] 135% | [6] 107% | [7] 125% | [9] 124% | [8] 107%

CCN(CC)c1ccc(Nc2ccc(CC(=O)c3ccccc3)cc2)cc1
inactive: [1] 81.7% | [2] 76.4% | [3] 95.3% | [4] 71.5% | [5] 107% | [9] 95.9% | [8] 102%

COc1cc2cc(Oc3ccc(NC(=O)Nc4cc(C(F)(F)F)cc(C(F)(F)F)c4)cc3)c(C)nc2cc1OCCN1CCCCC1
active: [1] -35.6% | [2] -73.1% | [3] -92.6% | [4] -98.9% | [6] -100% | [10] -76.7% | [9] -26.7% | [8] -44.4%

COC(=O)Nc1nc2ccc(C(=O)C3CC3)cc2[nH]1
inactive: [1] 27.9% | [2] 32.7% | [3] 19.7% | [6] 37.1% | [10] 27.1%
active: [4] 6.33% | [7] 6.47% | [9] -22.3%
